Compound activity deposited in PubChem BioAssay by National Center for Advancing Translational Sciences (NCATS).
FBPA Giardia inh: inhibitors of Giardia lamblia fructose-1,6-bisphosphate aldolase | A8B2U2 | purified Giardia FBPA | Potency, µM (titrated, usually from 59.6 µM), inactives show at the top dose activity, negative = inhibition, most hits filed as inhibitors | actives 0.71% (n = 290,000); further: potency means the concentration at half of the fitted maximal effect; on the % scale 0 is the no-effect control and ±100 the full control effect; nearly all actives have a fitted effect of over 55% in size
Target sequence (A8B2U2 whole entry, looked up): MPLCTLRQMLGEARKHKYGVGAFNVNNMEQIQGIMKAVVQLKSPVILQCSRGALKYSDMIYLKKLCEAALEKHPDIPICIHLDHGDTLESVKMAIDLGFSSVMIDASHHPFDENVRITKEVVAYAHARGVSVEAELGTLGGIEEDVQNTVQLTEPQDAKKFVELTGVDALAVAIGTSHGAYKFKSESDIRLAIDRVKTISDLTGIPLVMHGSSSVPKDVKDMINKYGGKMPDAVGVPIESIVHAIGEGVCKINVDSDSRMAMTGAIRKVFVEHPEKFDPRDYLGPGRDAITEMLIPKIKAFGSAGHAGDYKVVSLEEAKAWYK
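Giardia FBPA (40 nM reagent) was preincubated 10 min at RT with compound (up to 57.5 uM final), then substrate plus GAPDH/TPI/NAD/arsenate coupling system with diaphorase/resazurin was added; resorufin fluorescence (525/598 nm) was read after 20 min.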
Shiga inhibitor: Shiga toxin inhibition. inhibition, % at 38.7 µM. Vero cells, Shiga toxin protein synthesis inhibition reporter. actives 9.2% (n = 290,000); in the data active means inhibition mostly above about 28%, no sharp cut-off; inactive means mostly below about 43%; further: 0% is about no effect
Cycloheximide cs: affects cycloheximide protein synthesis inhibition readout, counter-screen | cell reporter, cycloheximide protein synthesis inhibition counterscreen | max response, % | actives 12% (n = 300,000); in the data active means max response mostly above about 13%, no sharp cut-off; inactive means mostly below about 14%; further: read at 38.3 µM for the half of the compounds with a filed dose; 0% is about no effect
NS1 inh: inhibitors of influenza NS1 protein function. Potency, µM (highest dose often 46.1 µM), without a hit: top-dose activity, positive = more growth. actives 0.4% (n = 270,000). AID 2326; calls by dose curve; further: potency means the concentration at half of the fitted maximal effect; actives are rising curves; nearly all actives have a fitted effect of over 50% in size
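Compounds were scored for reversing the slow growth caused by influenza A NS1 in S. cerevisiae, measured by optical density at 600 nm. Assay medium contained 2% galactose at pH 6.0; NS1-free yeast of the same strain were the positive control.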
Pf growth 48h: inhibits P. falciparum growth in the first generation, 48 h; actives 5.9% (n = 310,000); P. falciparum luciferase growth in erythrocytes, 48 h; Potency, µM (titrated, usually from 28.7 µM), for inactives: at the top dose activity change, negative = inhibition, usual class: inhibitors; further: potency means the concentration at half of the fitted maximal effect; on the % scale 0 is the no-effect control and ±100 the full control effect
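Cell-based growth assay: transgenic P. falciparum expressing firefly luciferase, cultured in red cells within RPMI 1640 containing 0.5% w/v Albumax, 24 mM bicarbonate and gentamycin. A drop in luciferase activity indicates inhibition.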
Pf growth 96h: inhibits malaria parasite growth, 96 h; actives 6.9% (n = 320,000); Potency, µM (highest dose often 28.7 µM), for the others: at the top dose activity change, negative = inhibition, actives largely listed as inhibitors; P. falciparum luciferase reporter growth, 96 h; AID 504834; further: potency means the concentration at half of the fitted maximal effect; on the % scale 0 is the no-effect control and ±100 the full control effect
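P. falciparum expressing integrated firefly luciferase grown in erythrocytes (2% hematocrit, 0.05% parasitemia final) with compounds for 96 hours at 37 C, 5% CO2. Growth inhibition read as loss of luminescence after adding luciferase detection reagent.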
An asterisk follows results filed as active; i = inactive; ? = inconclusive; . = no result shown; ! = not confirmed by another sample; [ ] = dose if it differs, or a comment. Rows were chosen to be rich in hits. Some 21% of all compounds tested hit in one or more screens of this group. Unless noted, the call rests on the fitted dose curve; in most records, active means well fitted curve in the direction sought with a large enough effect; inconclusive means small, poorly fitted or top-dose-only effect, or another doubt; inactive means no such curve, though single readings can be large; an effect the other way counts as inactive or inconclusive.

SMILES | FBPA Giardia inh | Shiga inhibitor | Cycloheximide cs | NS1 inh | Pf growth 48h | Pf growth 96h
CC(=O)N(C)Cc1ccc(C(=O)CCl)cc1 | -19% | 42 | 26* | . | 11% | -34%
COC1(C)CCC2OC2(C)CCC2C1CC2(C)C (stereo not given) | 0% | . | . | . | . | .
O=C(CN(Cc1ccccc1Cl)S(=O)(=O)c1ccc(Cl)cc1)N/N=C/c1ccc(C(=O)O)cc1 | . | -6 | 7 | 6% | 1% | ?
COc1ccc(C(C(=O)NC2CCCC2)N(C(=O)Cc2cccs2)C2CC2)cc1OC (stereo not given) | 1% | -2 | -5 | 1% | -15% | 0%
Cc1ccc2cc(N)ccc2n1 | ? | 3 | 2 | -3% | -5% | 11%
COc1cccc(CN=c2c([N+](=O)[O-])nn(-c3ccccc3C)n2O)c1 | -4% | 33 | 2 | . | -28% | ?
C=CCn1c(NC(=O)c2ccc(C)cc2)nc2ccccc21 | ? | 42 | 16* | 4% | ? | -51%
COc1cc2[nH]c(=O)n(CCCCCC(=O)N3CCN(c4ccccc4)CC3)c(=O)c2cc1OC | 4% | -5 | 1 | -23% | 7.4µM* | 30%
COc1ccccc1S(=O)(=O)Cc1ccc(C(=O)N2CCN(c3ccccc3)CC2)o1 | 11% | -11 | -1 | -46% | ? | 7%
C=C1CCN(C(CC(C)C)C(=O)NCc2ccc(OC)cc2)S(=O)(=O)c2ccccc21 (stereo not given) | -9% | -2 | -3 | . | . | .
CC1CN(CC(O)COC(c2ccc(Cl)cc2)c2ccc(Cl)cc2)CC(C)O1 (stereo not given) | -23% | -11 | -3 | -22% | 3.7µM* | ?
CC(C)C[C@H](N)CSSC[C@@H](N)CC(C)C | -1% | . | . | -7% | . | .
COc1ccc([C@H]2CC(=O)C=C(c3ccc4c(c3)OCCO4)C2)cc1 | . | . | . | . | 41% | 37%
Cc1ccc(C(=O)NCCc2nnc3ccc(SCC(=O)NCc4ccc(F)cc4)nn23)cc1 | 10% | -6 | 9 | 4% | -16% | 9.3µM*
CN(C)c1cc[n+](Cc2c(Cl)cccc2Cl)cc1 | 1% | -6 | -5 | 10% | 4.7µM* | 0.37µM*
CCn1c(SCC(=O)NC2CCCC2)nnc1C(C)C | -3% | -2 | -1 | 7% | -5% | 32%
CC1CCN(S(=O)(=O)c2ccc3c(c2)N(CC(=O)NCCCN2CC(C)CC(C)C2)C(=O)CS3)CC1 (stereo not given) | . | -3 | 1 | -5% | ? | 12%
Cc1ccc(C(=O)Nc2ccccc2C(=O)NCc2ccccc2)cc1 | -6% | 8 | 8 | 5% | ? | ?
O=C(CN1CCOCC1)Nc1nc(-c2ccc3c(c2)CCN3S(=O)(=O)c2ccccc2)cs1 | -3% | -15 | 8 | 12% | 2.1µM* | .
Cn1c(COc2ccc(C(=O)O)cc2)nc2ccccc21 | -1% | -6 | -5 | 2% | -2% | ?
O=C(/C=C/c1ccccc1)NC(=S)Nc1ccc(CN2CCOCC2)cc1 | 19% | -9 | -3 | 13% | -6% | -24%
O=S(=O)(c1ccc2ccccc2c1)N1CCN(CCO)CC1 | -5% | 19 | -7 | -2% | -9% | 8%
CC(C)(S)[C@@H](N)C(=O)O | 13µM* | -3 | -2 | -8% | -5% | ?
C#CCOCCOCCOCCNc1nc(N2CCN(C(=O)Cn3cc(CCCN=C(N)N)nn3)CC2)nc(N2CCN(C(=O)[C@H](CCCCN)n3cc(CCCC)nn3)CC2)n1 | . | . | . | . | 12µM* | 12µM*
COc1ccc(OCCSc2nnc3sc4ccccc4n23)cc1 | -2% | 67 | 60* | -82% | ? | .
SMILES | FBPA Giardia inh | Shiga inhibitor | Cycloheximide cs | NS1 inh | Pf growth 48h | Pf growth 96h
CS(=O)(=O)c1ccccc1-c1csc(N2CCC(C(N)=O)CC2)n1 | . | . | . | . | -3% | 18%
CC1=NN(C(N)=S)C(=O)C1N=Nc1c(Br)cc(Br)cc1Br (stereo not given) | ? | . | 1 | -94% | 15% | -20%
O=c1oc(-c2cccc([N+](=O)[O-])c2)nc2ccccc12 | 10% | . | -4 | -15% | 25% | ?
O=C(C1CC=CCC1)N1CCC(CO)(Cc2ccc(Cl)cc2)CC1 (stereo not given) | 0% | 6 | -1 | -2% | ? | ?
CCOC(=O)Cc1csc(NC(=O)CN2C(=O)c3ccccc3S2(=O)=O)n1 | 0% | -8 | -3 | -2% | 7% | 18%
CC(C)OC(=O)CSc1nc2c(cc1C#N)CCCCC2 | 1% | 9 | 14 | 0% | 94% | ?
COc1ccc(CNC(=O)CN(Cc2ccccc2)S(=O)(=O)c2ccc(Cl)cc2)cc1 | -2% | 8 | 3 | 5% | . | ?
COc1ccc(CC[N@+]2(C)COc3cc4oc(=O)cc(C)c4cc3C2)cc1OC | . | . | . | -5% | . | .
Cc1ccccc1C(=O)Nc1cccc(-c2cn3ccccc3n2)c1 | -6% | 42 | 21* | -42% | -2% | -58%[1.15 µM]
Cc1sc2nc(CSc3nc4ccccc4s3)[nH]c(=O)c2c1C | 17% | 80 | 21* | . | 11% | -8%
CCCN(Cc1nnc(-c2cccs2)o1)C(=O)CN1C(=O)NC2(CCCCC2)C1=O | . | . | . | . | 15% | 5%
C/C(=N\Nc1ccc(Cl)c(C(=O)O)c1)c1cccs1 | -6% | 90* | 32* | 0% | ? | 7%
COc1ccc2c(c1)c(CC(=O)Nc1ccc(C(C)=O)cc1)c(C)n2C(=O)c1ccc(Cl)cc1 | -6% | 83*! | 47* | 22% | -20% | -26%
N#Cc1ccsc1NC(=O)c1cccc([N+](=O)[O-])c1 | -12% | 52* | 23* | . | 3% | 11%
CC(C)(C)C(=O)c1sc2nc(-c3cccs3)cc(C(F)(F)F)c2c1N | -3% | 13 | 6 | 5% | 0% | 19%
C=CCn1cccc(C(=O)Nc2ccc(OCC)cc2)c1=O | 0% | 95* | 35* | . | i | 125%
CC(=O)c1cccc(N=Nc2c(C)[nH]c3ccccc23)c1 | -9% | 93* | 50* | -10% | 18% | ?
COc1cccc(N2C(=O)Nc3ccc(Br)cc3C2(O)C(=O)NCCCN(C)C)c1 (stereo not given) | -6% | -4 | -3 | 0% | 4% | ?
COc1ccc(CC(=O)c2ccc(OC)c(OC)c2)cc1 | 0% | 130 | 23* | -7% | -12% | -17%
Cc1cccc(N2CN(Cc3ccco3)CNC2=S)c1 | -2% | -8 | -3 | 0% | 9% | 368%
COc1ccccc1OCC(=O)Nc1ccc(N2CCOCC2)cc1N1CCOCC1 | . | . | . | . | 2% | ?
